Measured values as given in PubChem BioAssay (Tox21).
Records with an inconclusive call do not appear. Calls of active or inactive are those of the source. Unless noted, calls follow the shape of the dose curve; as a rule, active = well fitted curve in the direction sought with a large enough effect in the repeat runs; inconclusive = weak or mixed curves; inactive = no such curve, though single readings can be large; an effect the other way counts as inactive or inconclusive.

How the values were obtained:
[1] = qHTS assay for small molecule agonists of the p53 signaling pathway (AID 651631; calls by dose curve; also: nearly all actives have a fitted effect of over 15% in size)
Outline: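 We treat p53RE-bla HCT-116 cells with compounds for 16 h at 37 °C, add LiveBLAzer B/G FRET substrate for 2 h at room temperature, and measure fluorescence intensity.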

[2] = qHTS assay for small molecules that induce genotoxicity in human embryonic kidney cells expressing luciferase-tagged ATAD5 (AID 651632); also: nearly all actives have a fitted effect of over 15% in size; also: potency is read from the fitted curve at half-maximal effect
Outline: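 Luminescent reporter readout, HEK293T ATAD5-luc line: 16 hr drug exposure (37C, 5% CO2) followed by Amplite, 30 min RT.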

[3] = qHTS assay for small molecule agonists of the p53 signaling pathway - cell viability (AID 651633; calls by dose curve;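 also: p53RE-bla HCT reporter cells with a stable beta-lactamase p53 reporter; series mostly up to about 83 µM; nearly all actives have a fitted effect of over 30% in size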)
Outline: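 p53RE-bla cells, seeded at 4,000 per well and rested 5 h at 37 C/5% CO2, received compounds in DMSO for 16 h at 37 C. CellTiter-Glo was then added, and luminescence was read after 30 min at room temperature to gauge cytotoxicity.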

[4] = qHTS assay for small molecules that induce genotoxicity in human embryonic kidney cells expressing luciferase-tagged ATAD5 - cell viability (AID 651634; calls by dose curve; also: nearly all actives have a fitted effect of over 25% in size)
Outline: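 Viability read: CellTiter-Fluor fluorescence, 30 min at 37C. Cells: HEK293T, luciferase-tagged ATAD5. Exposure: 15.5 hr, 37C, 5% CO2, compound or DMSO vehicle.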

[5] = qHTS assay for small molecule disruptors of the mitochondrial membrane potential - cell viability (AID 720634; calls by dose curve;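 also: human HepG2 liver cancer cells; series mostly up to about 83 µM; nearly all actives have a fitted effect of over 20% in size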)
Outline: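 HepG2, 1 hr compound, 37 C. ATP luminescence via CellTiter-Glo, 30 min RT, same well as m-MPI.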

[6] = qHTS assay to test for compound auto fluorescence at 590 nm (red) in HepG2 cells (AID 720674)
Outline: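 Rose Bengal sodium served as the red fluorophore standard. HepG2 monolayers (overnight attachment, MEM with 10% FBS) were exposed to test compounds for 1 hr at 37 C and read at Ex 540/Em 590 nm.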

[7] = qHTS assay to test for compound auto fluorescence at 535 nm (green) in HepG2 cells (AID 720675)
[8] = qHTS assay to test for compound auto fluorescence at 590 nm (red) in HEK293 cells (AID 720679)
Outline: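 Plates of HEK293 cells (10% dialyzed FBS) are treated with 23 nL compound or DMSO vehicle after a 4-5 hr attachment period, incubated overnight at 37C, and read for red fluorescence at 540/590nm.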

[9] = qHTS assay to test for compound auto fluorescence at 535 nm (green) in HEK293 cells (AID 720680)
[10] = qHTS assay to test for compound auto fluorescence at 460 nm (blue) in HEK293 cell free culture (AID 720681)
Outline: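 Test compounds were pinned into cell-free culture medium (DMEM with 10% FBS) and fluorescence was read directly at Ex/Em 405/460 nm. Signals were expressed as fluorescence equivalents of triamterene, with DMSO vehicle as control.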

[11] = qHTS assay to test for compound auto fluorescence at 535 nm (green) in HEK293 cell free culture (AID 720682)
Outline: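 Green-channel intensity (Ex/Em 485/535 nm) was recorded from compound-treated wells containing only DMEM with 10% FBS. Fluorescein provided the equivalency standard.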

[12] = qHTS assay to test for compound auto fluorescence at 590 nm (red) in HEK293 cell free culture (AID 720683)
Outline: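 Tox21 10K library compounds were pinned into cell-free DMEM with 10% FBS and fluorescence was read at excitation 540 nm. Activity is expressed as Rose Bengal sodium equivalency.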

[13] = qHTS assay to test for compound auto fluorescence at 590 nm (red) in HepG2 cell free culture (AID 720684)
Outline: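 Measured in medium alone (MEM containing 10% FBS) following pintool addition of compound; emission at 590 nm with 540 nm excitation, referenced to Rose Bengal sodium.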

[14] = qHTS assay to test for compound auto fluorescence at 460 nm (blue) in HepG2 cell free culture (AID 720685)
Outline: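 Compound (23 nL) or DMSO pinned into cell-free MEM with 10% FBS; blue fluorescence read at 405/460 nm excitation/emission, expressed as auto-fluorescence equivalency to triamterene.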

[15] = qHTS assay to test for compound auto fluorescence at 535 nm (green) in HepG2 cell free culture (AID 720686)
[16] = qHTS assay to test for compound auto fluorescence at 460 nm (blue) in HepG2 cells (AID 720687)
Outline: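 Cells (2,000/well in MEM with 10% FBS) attached overnight at 37 C, then were exposed to compound or DMSO for 1 hr at 37 C, 5% CO2. Fluorescence read at Ex/Em 405/460 nm, expressed as triamterene-equivalent signal.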

[17] = target: Glucocorticoid receptor (Homo sapiens) (UniProt P04150); assay: qHTS assay to identify small molecule agonists of the glucocorticoid receptor (GR) signaling pathway (AID 720691; active = well fitted activation curve with a large enough effect in the signal ratio in the repeat runs, not every such curve was filed as active; the % refers to the signal ratio)
Glucocorticoid receptor (Homo sapiens), sequence (P04150 whole entry, looked up): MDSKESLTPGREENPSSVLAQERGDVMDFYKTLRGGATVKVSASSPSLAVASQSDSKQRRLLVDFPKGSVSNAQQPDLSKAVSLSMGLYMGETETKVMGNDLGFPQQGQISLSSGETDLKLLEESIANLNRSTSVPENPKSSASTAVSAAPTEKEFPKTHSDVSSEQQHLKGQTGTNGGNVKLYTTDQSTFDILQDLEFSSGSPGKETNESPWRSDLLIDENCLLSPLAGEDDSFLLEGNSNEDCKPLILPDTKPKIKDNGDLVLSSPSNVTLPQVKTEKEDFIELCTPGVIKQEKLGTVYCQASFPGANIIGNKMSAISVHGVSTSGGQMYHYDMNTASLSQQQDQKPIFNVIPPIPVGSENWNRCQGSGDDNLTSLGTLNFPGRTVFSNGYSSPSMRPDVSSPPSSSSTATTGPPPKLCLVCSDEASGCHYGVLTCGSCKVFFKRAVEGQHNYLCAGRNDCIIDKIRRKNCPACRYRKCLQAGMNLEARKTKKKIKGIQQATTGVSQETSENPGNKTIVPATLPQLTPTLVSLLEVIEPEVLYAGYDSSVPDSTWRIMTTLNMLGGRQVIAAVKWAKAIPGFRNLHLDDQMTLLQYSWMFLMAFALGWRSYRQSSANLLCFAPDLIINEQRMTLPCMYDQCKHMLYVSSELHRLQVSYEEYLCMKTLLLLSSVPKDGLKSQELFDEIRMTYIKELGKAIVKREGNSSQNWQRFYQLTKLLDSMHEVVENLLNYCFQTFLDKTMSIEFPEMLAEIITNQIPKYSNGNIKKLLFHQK
Outline: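 qHTS in GR-bla HeLa cells: 4 h settling at 37 C/5% CO2, 18 h compound incubation at 37 C, 2 h LiveBLAzer B/G FRET substrate at room temperature, fluorescence intensity measured.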

[18] = target: Glucocorticoid receptor (Homo sapiens) (UniProt P04150); assay: qHTS assay to identify small molecule antagonists of the glucocorticoid receptor (GR) signaling pathway (AID 720692; active = well fitted inhibition curve with a large enough effect in the signal ratio in the repeat runs, not every such curve was filed as active; the % refers to the signal ratio; also: potency is read from the fitted curve at half-maximal effect)
Outline: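 Inhibition of glucocorticoid signalling is measured in HeLa cells with a GRE-controlled beta-lactamase reporter; cells are co-treated with compound and 5 nM dexamethasone (final) for 18 h before FRET substrate readout.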

[19] = qHTS assay for small molecule disruptors of the mitochondrial membrane potential (AID 720635)
Outline: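 HepG2 cells (2,000/well) attached overnight at 37C, then took compound for 1 hr at 37C, 5% CO2. Mito-MPS dye was added for 30 min; fluorescence was read at 490/535 nm (monomers) and 540/590 nm (aggregates).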

[20] = qHTS assay to test for compound auto fluorescence at 460 nm (blue) in HEK293 cells (AID 720678)
Outline: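 After cell attachment (4-5 hr, 37C), compounds were pinned onto HEK293 monolayers in 10% dialyzed FBS medium. The blue channel (405/460 nm) was read following overnight culture. Equivalency was calculated against triamterene.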

Measured: Potency

CC(C)=CCC/C(C)=C/C#N
inactive: [1] | [2] | [3] | [4] | [5] | [6] | [7] | [8] | [9] | [10] | [11] | [12] | [13] | [14] | [15] | [16] | [17] | [18]

C=CN1CCCCCC1=O
inactive: [1] | [2] | [3] | [5] | [19] | [6] | [7] | [20] | [8] | [9] | [10] | [11] | [12] | [13] | [14] | [15] | [16] | [17] | [18]

CC(N)C12CC3CC(CC(C3)C1)C2 (stereo not given)
inactive: [1] | [2] | [3] | [4] | [5] | [6] | [20] | [8] | [9] | [10] | [11] | [12] | [13] | [14] | [15] | [16] | [17]

CCCCCCCCCCCCSC
inactive: [1] | [2] | [3] | [4] | [5] | [6] | [7] | [8] | [9] | [10] | [11] | [12] | [13] | [14] | [16] | [17] | [18]

CC(=O)c1ccc2ccccc2c1
inactive: [1] | [2] | [3] | [4] | [6] | [7] | [20] | [8] | [9] | [10] | [11] | [12] | [13] | [14] | [15] | [16] | [17] | [18]

CCOC(=O)COC(=O)c1ccccc1C(=O)OCC
inactive: [1] | [2] | [3] | [4] | [5] | [6] | [7] | [20] | [8] | [9] | [10] | [11] | [12] | [13] | [14] | [15] | [17] | [18]

CCOC(=O)CCC(=O)OCC
inactive: [1] | [2] | [3] | [4] | [6] | [7] | [9] | [10] | [11] | [12] | [13] | [14] | [15] | [16] | [17] | [18]

O=C(O)CNC(=O)c1ccc(CO)o1
inactive: [1] | [2] | [3] | [4] | [5] | [7] | [20] | [8] | [9] | [10] | [11] | [12] | [13] | [14] | [15]

CC1OC1C1CCC2(C)OC2C1 (stereo not given)
inactive: [1] | [2] | [3] | [4] | [5] | [6] | [20] | [8] | [9] | [10] | [11] | [12] | [13] | [14] | [15] | [16] | [17] | [18]

CCCCCCCCCCCCCCC(=O)O
inactive: [1] | [2] | [3] | [5] | [19] | [6] | [7] | [20] | [8] | [9] | [10] | [11] | [12] | [13] | [14] | [15] | [16]

COc1cc(C(=O)OC(COCCC(C)C)CN2CCOCC2)cc(OC)c1OC (stereo not given)
inactive: [1] | [2] | [3] | [5] | [19] | [6] | [7] | [20] | [9] | [10] | [11] | [12] | [13] | [14] | [16] | [17] | [18]

CCC(=O)OCc1ccccc1
inactive: [1] | [2] | [3] | [4] | [5] | [6] | [7] | [20] | [8] | [9] | [10] | [11] | [12] | [13] | [14] | [17] | [18]

C[C@H]1C[C@H]2[C@@H]3CCC4=CC(=O)C=C[C@]4(C)[C@H]3C(=O)C[C@]2(C)[C@@]1(O)C(=O)CO
active: [18] 2.13 µM
inactive: [1] | [2] | [3] | [5] | [19] | [6] | [7] | [20] | [8] | [9] | [10] | [11] | [12] | [14] | [15] | [16] | [17]

O=C(O)CC(C(=O)O)S(=O)(=O)O (stereo not given)
inactive: [1] | [2] | [3] | [4] | [5] | [6] | [8] | [9] | [10] | [11] | [12] | [13] | [14] | [17] | [18]

CC1=CC(=O)[C@H]2C[C@@H]1C2(C)C
inactive: [1] | [2] | [3] | [4] | [5] | [6] | [7] | [20] | [9] | [10] | [11] | [12] | [14] | [15] | [16] | [17] | [18]

CCOc1ccccc1OCC
inactive: [1] | [2] | [3] | [5] | [19] | [6] | [7] | [20] | [8] | [9] | [10] | [11] | [12] | [14] | [15] | [16] | [17] | [18]

COc1cc(-c2ccc(=O)[nH]n2)ccc1OC(F)F
active: [2] 13.3 µM
inactive: [1] | [3] | [5] | [19] | [6] | [7] | [20] | [8] | [9] | [10] | [11] | [12] | [13] | [14] | [15] | [16]

C=C[Si](OC(C)=O)(OC(C)=O)OC(C)=O
inactive: [1] | [2] | [3] | [4] | [5] | [6] | [7] | [20] | [9] | [10] | [11] | [12] | [13] | [14] | [15] | [16] | [17]

CCCCCCCCN1CCCC1=O
inactive: [1] | [2] | [3] | [4] | [5] | [6] | [20] | [9] | [10] | [11] | [12] | [13] | [14] | [16] | [17] | [18]
